Assay outcomes (PubChem BioAssay)
Shown are actives, neighbours in structure and some others; about 8% of the full set was active somewhere.
HT1080NT lethal – qHTS for induction of synthetic lethality in tumor cells producing 2HG: qHTS for the HT-1080-NT fibrosarcoma cell line. HT-1080-NT fibrosarcoma viability, CellTiter-Glo ATP luminescence, 48 h. hit rate 1.6% among 360,000. AID 686970, 2013. Potency, µM (highest dose often 46.1 µM), inactives show top-dose activity, negative = less viability, hits mostly cytotoxic;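 note: NT is the 2HG producing partner of a matched IDH1 knockdown line; 0% = DMSO-treated cells and -100% = media-only wells without cells; nearly all actives have a fitted effect of over 55% in size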
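Fibrosarcoma NT cells, 750 per well in 5% FBS RPMI, were exposed to compound for 48 hours. Viability: CellTiter-Glo luminescence.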
KB-3-1 cytotox – qHTS assay for MDR1-selective chemotherapeutics: Primary screen using the parental adenocarcinoma cell KB-3-1; KB-3-1 viability, CellTiter-Glo ATP luminescence, 72 h; Potency, µM (highest dose often 46.1 µM), actives largely listed as cytotoxic; hit rate 1.4% among 400,000; note: % is set by controls: 0 for no effect and ±100 for the full control effect; nearly all actives have a fitted effect of over 60% in size
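Luminescent ATP read-out (CellTiter-Glo) measures survival of drug-naive KB-3-1 cells after 72 h compound exposure at 37 °C. Titration series was screened from lowest to highest concentration, with DMSO vehicle plates as background controls.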
HT1080 IDH1KD tx – qHTS for induction of synthetic lethality in tumor cells producing 2HG: qHTS for the HT-1080-IDH1KD cell line. HT-1080 IDH1 knockdown viability, ATP luminescence, 48 h. Potency, µM (titrated, usually from 46.1 µM), for the others: at the top dose activity, negative = toxicity, hits mostly cytotoxic. hit rate 2% among 360,000;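 note: 0% = DMSO wells and -100% = cell-free medium wells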
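CellTiter-Glo luminescence after 48 h compound exposure at 37 degrees C of IDH1-knockdown HT-1080 cells in 5% FBS RPMI. %Activity scaled between DMSO wells and cell-free media wells, with curves fitted and assigned curve classes.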
SW480 rerep – A quantitative high throughput screen for small molecules that induce DNA re-replication in SW480 colon adenocarcinoma cells; SW480 DNA re-replication, Hoechst DNA content imaging, 48 h; Potency, µM (series often up to 46.1 µM), inactives show top-dose re-replication activation, most hits filed as activators; hit rate 1.8% among 340,000; note: % of control where 0% means no effect; nearly all actives have a fitted effect of over 55% in size
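Treated cells incubate 48 hr (37 C, 5% CO2), are stained 40 min with Hoechst, and nuclear fluorescence is enumerated; a rise in nuclei with high DNA signal marks re-replication.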
KB-V1 cytotox – qHTS assay for MDR1-selective chemotherapeutics: Primary screen using the drug-selected MDR subline cells KB-V1 | hit rate 3.4% among 400,000 | Potency, µM (titrated, usually from 46.1 µM), most hits filed as cytotoxic | KB-V1 MDR cells viability, CellTiter-Glo, 72 h; note: % is set by controls: 0 for no effect and ±100 for the full control effect; nearly all actives have a fitted effect of over 60% in size
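Luminescent ATP read-out (CellTiter-Glo, 10 min) measures survival of drug-selected KB-V1 MDR cells after 72 h, 37 degrees C compound exposure. Medium: phenol-red-free DMEM, 10% FBS. Values from fitted concentration-response curves.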
MCF10A rerep – A quantitative high throughput screen for small molecules that induce DNA re-replication in MCF 10a normal breast cells; hit rate 2.9% among 350,000; Potency, µM (doses to about 46.1 µM), inactives show at the top dose activity, positive = re-replication, usual class: activators; MCF 10A DNA re-replication, Hoechst nuclear intensity, 48 h; note: % of control where 0% means no effect; nearly all actives have a fitted effect of over 50% in size
* = called active by the depositor; i = inactive; ? = inconclusive; nt = no result given; ! = not confirmed by another sample. Calls come from the whole dose curve; as a rule, active = well fitted curve in the direction sought with a large enough effect; inconclusive = small, poorly fitted or top-dose-only effect, or another doubt; inactive = no such curve, though single readings can be large; an effect the other way counts as inactive or inconclusive. Potency is the fitted concentration of half-maximal effect.

SMILES	HT1080NT lethal	KB-3-1 cytotox	HT1080 IDH1KD tx	SW480 rerep	KB-V1 cytotox	MCF10A rerep
CNCC/C=C1/c2ccccc2CSc2ccccc21	16µM*	i	?	10%	i	-10%
CCN1CCN(S(=O)(=O)c2ccc(F)c(C(=O)Nc3c(F)cc(F)cc3Br)c2)CC1	7%	i	4%	-10%	i	12%
O=S(=O)(Nc1ccc(F)cc1Cl)c1ccc(-c2cnc(C3CC3)o2)cc1	1.2µM*	1.2µM*	?	?	1.5µM*	1µM*
CCN(CC)C(=O)c1cn(C)c2ccc(S(=O)(=O)N(CC)CC)cc2c1=O	7%	i	13%	-1%	i	-4%
Cc1ccccc1OCc1nnc(SCC(=O)NCc2ccccc2)n1C	8%	i	-14%	-6%	i	?
CCCCC(=O)N/N=C(\C)c1cccc(NC(=O)C2CC2)c1	3%	i	19%	-3%	i	-32%
CCOc1ccc(/C=C/C(O)=C2/C(=O)N(C)C3(C)CC2c2ccccc2O3)cc1OC (stereo unspecified)	?	23µM*	3.7µM*	13µM*	?	?
N#Cc1nnn2c1nc(N)c1c(F)cccc12	7%	?	16%	-2%	2.9µM*	5%
COC(=O)c1ccccc1NC(=O)COC(=O)c1ccc(C)c(NC(=O)c2ccco2)c1	-1%	i	3%	?	3.7µM*	25%
Cn1c(N2CCN(C(c3ccccc3)c3ccccc3)CC2)nc2ccccc21	?	?	?	?	?	23µM*
Clc1ccc(-n2ncc3c(NCc4ccccn4)ncnc32)cc1	-3%	i	-10%	-6%	23µM*	15%
Cc1cc2ncn(/N=C/c3ccc([N+](=O)[O-])s3)c2cc1C	-2%	i	-6%	?	?	-5%
Cc1ccc(-n2cc(C(=O)OCc3ccc(Cl)cc3)c3ccccc3c2=O)cc1	nt	i	nt	nt	i	nt
COc1cccc(/C=N/NC(=O)CCn2c3ccccc3c3ccccc32)c1	-6%	i	-13%	-16%	i	-7%
S=C(NCCCN1CCOCC1)N1CCN(c2nc(-c3ccccc3)cs2)CC1	18µM*	i	23µM*	0%	i	?
CCc1ccc(OCC(=O)Nc2cc(S(=O)(=O)CC)ccc2O)cc1	17%	i	12%	-9%	16µM*	-10%
O=S(=O)(c1ccccc1C(F)(F)F)N1CCC(n2cnc3ccccc32)CC1	1%	i	-5%	8%	9.2µM*	-2%
COc1ccccc1NC(=O)CN1CCN(Cc2ccccc2)CC1	9%	i	1%	-1%	10µM*	9%
[O-]/C(=C(\C(=S)Nc1cccc2ccccc12)[n+]1ccccc1)c1ccc2c(c1)OCCO2	?	i	-20%	4%	i	-2%
CN=c1scc(-c2ccc(Cl)cc2)n1C	15%	i	17%	-3%	i	-4%
COc1ccc(C(=O)N[C@H](C(=O)NCc2ccc(C)cc2)C(C)C)cc1	4%	i	-23%	-6%	?	6%
COc1ccc(Sc2ccc(/C=C3\C(=O)NN(c4ccccc4)C3=O)o2)cc1	-1%	i	0%	-12%	i	?
CC(C)[C@H](NC(=O)c1ccccc1)C(=O)OCC(=O)c1ccc(S(=O)(=O)N2CCCCC2)cc1	2%	i	0%	-2%	21µM*	2%
CCN(CC(=O)Nc1ccccc1C(F)(F)F)C(=O)c1oc2c(Cl)cccc2c1C	-6%	i	-9%	5%	18µM*	30%
CN(C)/C=N/c1ncc(C(=O)c2ccc(-c3ccccc3)cc2)s1	-23%	i	-26%	12%	12µM*	9.2µM*
Cn1cc(SCC(=O)NC2CCCC2)c2ccccc21	6%	i	22%	-2%	i	26%
O=C(NCC1CCCO1)[C@@H]1CSC2c3ccccc3C(=O)N21 (stereo partly specified)	17%	i	15%	-3%	?	1%
